Compound activity deposited in PubChem by National Center for Advancing Translational Sciences (NCATS).
SNCA expr inhib: inhibitors of alpha-synuclein (SNCA) gene expression; HEK-293 SNCA-luciferase knock-in, luminescence, 24 h; AID 1671194; hit rate 0.17% among 140,000; Potency, µM (doses to about 57.2 µM), for inactives: top-dose activity change, negative = inhibition, most hits filed as inhibitors;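 further: potency means the concentration at half of the fitted maximal effect; plate controls were DMSO cells for no effect and cell-free wells for full effect; nearly all actives have a fitted effect of over 45% in size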
SNCA viab count: cell viability loss counter-screen; HEK-293-SNCA-luc viability, GF-AFC fluorescence, 24 h; Potency, µM (top dose mostly 57.1 µM), for the others: at the top dose activity change, negative = cytotoxicity, actives largely listed as cytotoxic; hit rate 0.12% among 150,000; AID 1671193;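 further: potency means the concentration at half of the fitted maximal effect; 0% = DMSO-treated cells and -100% = medium-only wells without cells; nearly all actives have a fitted effect of over 30% in size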
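Cytotoxicity counterscreen: after 24 h compound treatment of genome-edited SNCA-luciferase HEK-293 cells, live-cell protease substrate GF-AFC read by fluorescence after 30 min; activity scaled between DMSO (0%) and medium-only (-100%), curves Hill-fitted.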
IP6K1 inh: inhibitors of human IP6K1; Q92551; IP6K1 kinase, ADP-Glo luminescence, 2 h; active compounds read low; activity change, % (series mostly up to about 58 µM); hit rate 0.81% among 140,000; in the data active means activity change below about -25%; further: on the % scale 0 is the no-effect control and ±100 the full control effect
Target sequence (Q92551 whole entry, looked up): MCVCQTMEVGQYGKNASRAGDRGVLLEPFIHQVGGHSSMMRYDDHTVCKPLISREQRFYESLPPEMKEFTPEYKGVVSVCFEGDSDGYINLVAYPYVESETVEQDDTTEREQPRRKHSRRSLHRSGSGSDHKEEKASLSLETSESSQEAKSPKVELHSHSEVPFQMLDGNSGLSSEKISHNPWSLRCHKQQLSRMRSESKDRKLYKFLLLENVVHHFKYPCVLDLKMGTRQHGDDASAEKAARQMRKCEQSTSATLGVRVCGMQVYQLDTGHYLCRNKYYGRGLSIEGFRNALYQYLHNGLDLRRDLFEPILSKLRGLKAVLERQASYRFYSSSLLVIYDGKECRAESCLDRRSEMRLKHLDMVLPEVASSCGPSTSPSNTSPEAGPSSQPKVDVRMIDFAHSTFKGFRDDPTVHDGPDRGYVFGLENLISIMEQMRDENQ
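ADP-Glo luminescence measures ADP made by human IP6K1 during a 2 h RT reaction with ATP/IP6 (mix at 1.3 mM/130 uM); top library doses 57.5 and 19.1 uM final.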
KDM5B inh: blocks human KDM5B histone demethylase activity. Q9UGL1. AID 1347165. hit rate 2.6% among 220,000. KDM5B demethylase, FDH-coupled NADH fluorescence (FDH is formaldehyde dehydrogenase). Potency, µM (series often up to 57.7 µM), usual class: inhibitors; further: potency means the concentration at half of the fitted maximal effect; 0% is about no effect; nearly all actives have a fitted effect of over 70% in size
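KDM5BΔAP (200 nM final) in 50 mM HEPES pH 7.5, 0.01% Tween-20 was preincubated 10 min at RT with compound over a concentration range. Substrate mix (H3K4me3 12.5 µM, α-KG 25 µM, Fe²⁺, ascorbate, NAD⁺, FDH) was added, and NADH fluorescence change over 30 min gave dose-response curves.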
* = called active by the depositor; i = inactive; ? = inconclusive; nt = no result shown; ! = a repeat was not active; [ ] = remark or other dose. Only some compounds are listed: those with a hit (about 2.9% of all), similar ones and a draw of the others. Unless noted, the call rests on the fitted dose curve; in most records, active means well fitted curve in the direction sought with a large enough effect; inconclusive means small, poorly fitted or top-dose-only effect, or another doubt; inactive means no such curve, though single readings can be large; an effect the other way counts as inactive or inconclusive.

SMILES	SNCA expr inhib	SNCA viab count	IP6K1 inh	KDM5B inh
O=C(NCCCN1CCOCC1)c1cccnc1N1CC2CC(C1)[C@H]1CCCC(=O)N1C2 (some centres undefined)	10.2%	2.4%	3.8	28.2µM*
COC(=O)CNC(=O)c1nc(C(C)(C)C)c2cnccn12	4.0%[87.6 µM]	2.9%[87.6 µM]	-6.2	112µM*
COC1CCCN(c2ncccc2-c2cc(-c3ccccc3)nc3c(C)noc23)C1 (centres undefined)	-7.2%[87.6 µM]	?	0.5	39.8µM*
COc1cccc(-c2cc3c(=O)n(CCNC(=O)C4CCCCC4)ccn3n2)c1	75.4%	-12.0%	-10.3	i
COc1ccc2[nH]c3c(c2c1)CCNC31CCN(C(=O)C2CCOCC2)CC1	-7.8%	-3.7%[12.5 µM]	18.8	22.4µM*
CCn1c(SCc2noc(-c3ccccc3Cl)n2)nnc1N1CCOCC1	nt	nt	nt	i
O=C(O)c1ccccc1O	-53.5%[25.6 µM]	7.4%[23.9 µM]	-4.5	nt
Cc1ccsc1C(=O)N1CCCN(C)c2ccccc21	29.2%	0.3%	-6.1	i
Cc1cccc(-c2nocc2CCC(=O)N2CCN(c3cccc(C)c3)CC2)c1	5.8%	-8.0%	10.9	i
COCCNC(=O)c1ccc(-c2ccc(N3CCCCC3)nc2)cc1	79.0%	8.8%	13.2	12.6µM*
COc1ccc(F)cc1-c1ccc(CN2CCCCC2C(=O)NC(C)CCc2ccccc2)cc1 (centres undefined)	nt	nt	16.5	nt
CC(=O)NC1CCN(c2nc3ncccc3o2)CC1	3.8%[87.6 µM]	4.3%[87.6 µM]	5.9	28.2µM*
COc1ccccc1-c1onc(C)c1C(=O)NCc1ccccc1C	-1.2%	12.9%	31.6	?
O=C(CCc1ccccc1)N1CCc2nc3cc(-c4ccccc4)[nH]n3c(=O)c2C1	1.8%	8.1%	14.0	?
O=C(Cc1cccc(Cl)c1)N1CCN(C(=O)c2nc3cccnc3n(Cc3ccccc3)c2=O)CC1	-0.1%	-3.5%[12.5 µM]	3.5	nt
COc1ccc(CC(=O)NCC(=O)N2CCN(c3ccccn3)CC2)cc1	9.7%	18.6%	5.6	31.6µM*
C[C@]1(O)CCN(Cc2ccc(-c3ccccc3C#N)o2)C[C@@H]1O	1.8%	8.0%	13.1	25.1µM*
COCC(=O)N1CCc2nc(-c3ccccc3)nc(-c3ccc(OC)cc3)c2C1	-21.4%	-18.5%	-8.7	22.4µM*
Cc1nc(-c2ccc(Cl)cc2)n(CC(=O)Nc2cccc(C(F)(F)F)c2)c(=O)c1CCO	?	-24.5%	-0.3	i
CC(C)CCN1CCC(N2CCN(S(=O)(=O)c3ccc4c(c3)CCCC4)CC2)C1=O (centres undefined)	-29.3%	-14.3%	24.7	i
CCOc1cc(=O)n2c(c1C(=O)NCCCN1CCCc3ccccc31)CCCCC2	-16.9%	10.4%	0.2	11.2µM*
CS(=O)(=O)N1CCCC(C(=O)NCCCN2CCCc3ccccc32)CCNC(=O)CC1 (centres undefined)	7.4%	-0.3%	-1.0	31.6µM*
CC(O)c1cc2n(n1)CCCN(C(=O)CCc1cn3ccccc3n1)C2 (centres undefined)	-12.5%	1.0%	21.8	25.1µM*
O=C(NCCc1ccc(Cl)cc1)c1nc2sccn2c1Br	21.4%	2.8%	-8.4	i
COc1ccc(Nc2ccnc(N3CCN([S+](=O)([O-])c4cccc(C(F)(F)F)c4)CC3)n2)cc1	?	?	1.8	nt
SMILES	SNCA expr inhib	SNCA viab count	IP6K1 inh	KDM5B inh
COc1ccc(CN2C[C@H](O)C[C@H]2c2nc(-c3cccc(C)c3)no2)c2ccccc12	113.6%[87.6 µM]	-6.9%[87.6 µM]	-13.2	22.4µM*
COCCNC(=O)C1(C)CN(Cc2ccccc2)Cc2ccc(Nc3ccccc3)nc21 (centres undefined)	-2.6%[87.6 µM]	-24.5%[87.6 µM]	1.5	31.6µM*
Cc1ccc([S+](=O)([O-])NC2CCCN(Cc3ccc(-c4cc(C)cc(C)c4)cc3)C2)cc1 (centres undefined)	-16.8%	-1.5%	-2.5	nt
Cc1[nH]nc2ccc(-c3cncc(OC[C@@H](N)Cc4ccccc4)c3)cc12	0.171µM*	9.47µM*!	-6.1	nt
COc1ccc(-c2ccc3nnc(CNC(=O)c4sccc4C)n3n2)cc1	49.6%	0.9%	-11.4	31.6µM*
O=C(CCc1ccc(O)cc1)NNC(=S)NCCc1ccccc1	nt	nt	nt	i
Cc1ccc(NC(=O)c2cc(=O)c3ccc(C)c(C)c3o2)cc1	nt	nt	nt	i
COc1ccc(OCCOC(=O)c2cc(C)nc3ccccc23)cc1	nt	nt	nt	i
NC1CC(c2nnc(COc3ccc4c(c3)CCNCC4)n2C2CC2)C1 (centres undefined)	-2.0%	-9.7%	5.2	?
COc1cccc(NC(=O)CCC2CCN(S(=O)(=O)c3ccccc3)CC2)c1	12.1%	3.5%	22.8	28.2µM*
CNC(=O)c1cc(-c2ccccc2C)cc2c1OCCN2Cc1cccnc1	4.4%[87.6 µM]	-12.3%[87.6 µM]	4.2	?
O=C1CC2(CCN(C(=O)c3ccccn3)CC2)Oc2ccccc21	-2.7%[87.6 µM]	-0.4%[87.6 µM]	5.1	31.6µM*
CN(C)C(=O)c1ccc(-c2nnc3ccc(NC(=O)C4CCC4)cn23)cc1	1.1%	-13.7%	-2.8	22.4µM*
COc1cc(F)ccc1-c1ccc2ncn(C3CC3)c(=O)c2n1	65.8%[87.6 µM]	-2.4%[87.6 µM]	12.0	31.6µM*
C#CCNC(=O)c1cn2cc(-c3cccc(C(F)(F)F)c3)sc2n1	-3.7%	-17.5%	15.3	nt
CCCCC(CC)CNC(=S)NCc1ccc(C)cc1 (centres undefined)	nt	nt	nt	i
CCOC(=O)c1noc2nc(C)n(CC(=O)Nc3cc(OC)ccc3OC)c(=O)c12	nt	nt	nt	i
O=C(O)Cc1ccc2nc[nH]c2c1	nt	nt	nt	i
Cc1ccc(F)cc1-n1nc(-c2c(C)nc3scc(CC(=O)NCC(C)C)n3c2=O)cc1C	-18.6%	?	-10.3	28.2µM*
COc1ccc(-c2cc(NCCO)nc3[nH]ccc23)cc1C(F)(F)F	-3.2%	3.0%	12.3	?
COC[C@@H]1CN(c2ncccn2)C[C@H]1C(=O)NCc1ccccc1OC	-13.9%	-2.0%	3.5	17.8µM*
CN1CC(=O)N(C2CCCNCC2)Cc2c(NCC3CCCCC3)ncnc21 (centres undefined)	10.7%	3.9%	-2.2	?
O=c1ncn(CC2CC2)c2ccc(-c3ccc(F)cc3F)nc12	88.3%[87.6 µM]	0.9%[87.6 µM]	-9.7	31.6µM*
COc1ccc(C)cc1Nc1nc(-c2cccc(Cl)c2)c2c(n1)-c1ccccc1OC2	20.7%	1.2%	-14.2	i
Cc1cn2c(=O)cc(CN3CC[C@@](C)(O)[C@@H](O)C3)nc2s1	17.7%	-3.8%	-9.1	31.6µM*
O=C(CCCc1c[nH]c2ccccc12)NCCC12CC3CC(CC(C3)C1)C2	nt	nt	nt	i
CN1CCOC[C@H]2CCN(C(=O)c3ccco3)C[C@H]21	-8.5%	-6.3%	-1.2	i
